Compound activity deposited in PubChem BioAssay by National Center for Advancing Translational Sciences (NCATS).
TRHR PAM – allosteric enhancers of human TRH receptor; P34981; hit rate 0.66% among 360,000; AID 493056; enhancement, % at 2 µM; TRHR cells, fluo-8 calcium fluorescence, EC20 TRH enhancement; in the data active means enhancement above about 30%
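Enhancer read-out: after compound pinning and an initial kinetic agonist-mode read, an EC20 of TRH (10 nM final) was injected and fluo-8 calcium signal (Ex 480/Em 530) followed at 1 s/cycle for 100 cycles in TRHR-expressing cells.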
TRHR ag – TRH receptor (human) agonism. AID 493084. hit rate 0.18% among 360,000. activation, % at 2 µM. TRHR cells, calcium flux fluo-8, FDSS agonist mode
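Agonist-mode FDSS calcium read (Ex 480/Em 530, 1 s cycles) in 1536-well TRHR cells with fluo-8 dye, after 10-cycle baseline and 23 nL compound addition; TRH at EC20 (10 nM final) added afterwards for the enhancer phase.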
D1 agonist – activates the human D1 dopamine receptor; hit rate 1% among 360,000; HEK293 T-REx D1 cells, calcium flux, agonist mode; P21728; activation, % at 2 µM; AID 504660
Target sequence (P21728 whole entry, looked up): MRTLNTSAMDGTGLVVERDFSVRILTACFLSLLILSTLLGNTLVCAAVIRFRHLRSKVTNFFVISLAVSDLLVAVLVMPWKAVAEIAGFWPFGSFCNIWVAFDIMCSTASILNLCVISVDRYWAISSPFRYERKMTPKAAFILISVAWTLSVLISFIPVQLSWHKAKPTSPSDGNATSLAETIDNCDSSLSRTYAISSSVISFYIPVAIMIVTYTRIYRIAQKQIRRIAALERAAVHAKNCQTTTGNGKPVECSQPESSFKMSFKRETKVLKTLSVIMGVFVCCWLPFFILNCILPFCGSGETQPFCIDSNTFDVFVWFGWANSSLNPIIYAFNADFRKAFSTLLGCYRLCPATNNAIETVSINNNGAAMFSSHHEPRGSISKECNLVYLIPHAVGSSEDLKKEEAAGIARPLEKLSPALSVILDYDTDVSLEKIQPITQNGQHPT
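Tetracycline-induced HEK293 TREx D1 cells, force-coupled to calcium signalling, were dye-loaded with a no-wash calcium kit. Compound was pin-added after a 10 s baseline. Fluorescence was read kinetically at 1 cycle/s for 180 s, with calcium rises flagged as agonism.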
D1 potentiator – human D1 dopamine receptor positive modulation; AID 504651; hit rate 0.036% among 360,000; HEK293 TREx D1 cells, calcium flux, dopamine EC20 potentiation; potentiation, % at 10 µM; P21728; in the data active means potentiation above about 30%
D1 antagonist – antagonists of human D1 dopamine receptor; P21728; HEK293 TREx D1 cells, calcium flux, dopamine EC80; stronger effect = lower value; activity change, negative = inhibition, % at 10 µM; hit rate 3.2% among 360,000; AID 504652; in the data active means activity change below about -30%
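Calcium flux readout: force-coupled, inducible Hek293 Trex D1 line, cells induced overnight at 30 C with tetracycline, dye-loaded 30–90 min at RT. Antagonism scored against EC80 dopamine challenge given 180 s after compound.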
Of the large screens only hits and unclear results are named; the others gave an inactive call; ! = a repeat was not active. The list is not random: actives were taken first. Their share in the collection is about 4.6%. Unless noted, no stated cut-off is given here; in the data, active means activation above about 30%; inactive means the rest.

COC(=O)C1=C(c2cccc(OCc3ccccc3)c2)C[C@@H]2CC[C@H]1N2C(=O)NCc1cccc(C(F)(F)F)c1	none (no result: D1 antagonist)
c1cncc(C2CCCCN2Cc2ccc3c(c2)OCO3)c1 (stereo not given)	D1 antagonist -38
Cc1cc(O)c2c3c(c(=O)oc2c1)CCC(C)C3 (stereo not given)	D1 agonist 37, D1 antagonist -35
CCCC(=O)Nc1ccc(N2CCN(CC)CC2)c(Cl)c1	D1 antagonist -41
CCC(CO)NC(=O)C1C=C2c3cccc4[nH]cc(c34)CC2N(C)C1 (stereo not given)	D1 antagonist -86
O=C1NC(=O)N(c2ccc3c(c2)OCO3)C(=O)/C1=C/c1ccc(N2CCCC2)o1	D1 agonist 33
CC[C@@H](CO)NC(=O)[C@@H]1C=C2c3cccc4c3c(cn4C)C[C@H]2N(C)C1	D1 antagonist -77!
COc1cc(CN2CCN(c3cc(C)ccc3C)CC2)ccc1O	D1 antagonist -89
C/C(=N\N1CCCCCC1)c1c(O)n(-c2ccc(Cl)cc2)c(=O)[nH]c1=O	none
COC(=O)C1=C(c2ccc(F)cc2F)C[C@@H]2CC[C@H]1N2C(=O)NCc1ccc2c(c1)OCO2	none
Clc1ccc(C(OCCN2CCCCC2)c2ccccc2)cc1 (stereo not given)	none
CN1CCN(c2ccc(/C=C3\C(=O)NC(=S)N(c4cccc(Br)c4)C3=O)o2)CC1	D1 agonist 90
O=C1C2CCCC1C(N1CCCC1)CC2 (stereo not given)	none
CN1C(=O)/C(=C\c2ccc(N3CCCCC3)o2)C(=O)NC1=S	D1 agonist 33
Cc1cccc(C2CC(=O)Oc3c2c(=O)oc2ccccc32)c1 (stereo not given)	none
Cc1ccccc1-n1c(O)c(/C=N/Nc2nc3c(c(=O)n(C)c(=O)n3C)n2C)c(=O)[nH]c1=S	D1 antagonist -60
Clc1cccc(CN2CCCCC2c2cccnc2)c1 (stereo not given)	none
COc1ccc2c(c1OC)CN1CCc3cc4c(cc3[C@H]1C2)OCO4	D1 antagonist -80
COCCNC(=O)c1c(NC(=O)c2ccc(Br)o2)n(Cc2ccccc2)c2nc3ccccc3nc12	D1 agonist 37
Cc1cccc(-n2c(O)c(/C=N/Nc3nc4c(c(=O)n(C)c(=O)n4C)n3C)c(=O)[nH]c2=S)c1	none
COC(=O)C1=C(c2ccc(F)cc2OCc2ccccc2)C[C@@H]2CC[C@H]1N2C(=O)NC1Cc2ccccc2C1	D1 antagonist -31
COc1ccc2c(c1OC)CN1CCc3cc4c(cc3C1C2)OCO4 (stereo not given)	D1 antagonist -80
Cc1ccccc1-n1c(-c2ccco2)nc2ccccc2c1=O	none
CC1(C)CSC(=NCc2ccccc2)N1	TRHR ag 77, D1 agonist 152, D1 potentiator 36, D1 antagonist -38
O=C(Nc1ccon1)c1cccn(Cc2ccccc2)c1=O	none (no result: D1 antagonist)
Cn1cc(C(=O)OCC(=O)Nc2ccccc2)c2ccccc21	none
CCN1C(=O)C(=Cc2ccc(N3CCOCC3)o2)C(=O)N(CC)C1=S	D1 agonist 66
Cn1c(O)c(C(=NCCc2c[nH]c3ccccc23)c2ccccc2)c(=O)n(C)c1=O	none
CCN(CC(=O)Nc1ccc(NC(C)=O)cc1)C(=O)CSC(c1ccccc1)c1ccccc1	D1 agonist 45
C=CCN1C(=O)C2(C(C(=O)OCC)=C(N)Oc3ccccc32)c2c1c1ccccc1oc2=O (stereo not given)	none
CC(=O)N1CC(=O)Nc2ccc(Cl)cc2C1c1ccccc1 (stereo not given)	none
CN1C(=O)/C(=C/c2ccc(N3CCCCCC3)o2)C(=O)NC1=S	none
CC1CN=C(NCc2ccccc2Cl)S1 (stereo not given)	none
COC(=O)C1C=C2c3cccc4[nH]cc(c34)CC2N(C)C1 (stereo not given)	none
Cc1cccc(-c2nn3c(=O)cc(CN4CCN(C(=O)COc5ccc(Cl)cc5)CC4)nc3s2)c1	none
COc1ccc(CCNCc2sccc2C)cc1OC	none
COc1ccc(C2NCc3ccc4c(c3-n3cccc32)OCO4)cc1O (stereo not given)	D1 agonist 55, D1 antagonist -36
COc1ccc(CN2CC3CC(C2)c2cccc(=O)n2C3)cc1OC (stereo not given)	none
CN1CC(C#N)C2(O)c3ccccc3CCC2C1 (stereo not given)	none
CCOC(=O)C1=C(N)Oc2c(c(=O)oc3ccccc23)C12C(=O)N(C)c1ccccc12 (stereo not given)	D1 antagonist -67
CN1CCN(c2ccc([N+](=O)[O-])c(Sc3ccccn3)c2)CC1	D1 antagonist -70
c1cc2n(c1)-c1c(ccc3c1OCO3)CNC2c1ccc2c(c1)OCO2 (stereo not given)	none
COC(=O)C1=C(c2cccc(OCc3ccccc3)c2)C[C@@H]2CC[C@H]1N2C(=O)NCc1ccc(OC)cc1	D1 potentiator 41
CC(C(=O)N1CCC2(CC1)OCCO2)C1Sc2ccccc2NC1=O (stereo not given)	TRHR PAM 35
COc1cc2c(cc1OC)C(C1c3cc4c(cc3CCN1C)OCO4)OC2=O (stereo not given)	none
C/C(=N\N1CCCCCC1)c1c(O)n(-c2ccc(C)cc2)c(=O)[nH]c1=O	D1 antagonist -40
CC(C)Cc1nnc(NC(=O)CCC(=O)N2CCN(CCOC(c3ccccc3)c3ccccc3)CC2)s1	D1 antagonist -32
CN1C(=O)C(=Cc2ccc(N3CCOCC3)o2)C(=O)N(C)C1=S	none
CN1C[C@H](CNC(=O)OCc2ccccc2)C[C@@H]2c3cccc4c3c(cn4C)C[C@H]21	D1 agonist 37, D1 antagonist -87
ClCCNc1nc2ccc(Cl)cc2[nH]1	none
CC(c1ccc(F)cc1)n1cc(C(=O)NCc2ccc3c(c2)OCO3)nn1 (stereo not given)	D1 agonist 31
CC(C)c1oc(=O)cc2c1[C@@H](O)[C@H]1OC(=O)[C@@]3(C)CC[C@@H](O)[C@@]2(C)C13 (stereo not given in full)	none
CCC(=O)Nc1ccccc1	none
CCOc1ccc2nc(NC(=O)c3cccn(Cc4ccccc4)c3=O)sc2c1	D1 agonist 33 (no result: D1 antagonist)
COc1cc(O)c(C(=O)O)c(-c2cc(O)c(O)cc2C)c1	D1 antagonist -31
COc1ccc2[nH]cc(CCN)c2c1	TRHR PAM 31
CN1CCC(N(C)c2ccc(C(N)=O)cc2[N+](=O)[O-])CC1	none
CCc1ccc(NC(=O)c2cccn(Cc3cccc([N+](=O)[O-])c3)c2=O)cc1	none (no result: D1 antagonist)
COC(=O)C1=C(c2cccc(OCc3ccccc3)c2)C[C@@H]2CC[C@H]1N2C(=O)NCc1cc(C)oc1C(F)(F)F	D1 antagonist -31
CC(C)CNc1c2c(nc3ccccc13)CCC2	none
c1ccc(CNc2c3c(nc4ccccc24)CCC3)cc1	D1 antagonist -50
